The source of these data is the supplement of paper PMC9446081.

Screen size: about 39,000 compounds; about 220 (0.56%) showed activity. The sample as a whole holds a higher share of actives than the screen did. A number with no mark means an inactive call.
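Also: Wild-type cells incubated without shaking, value is the mean of two biological replicates.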

The test system of the experiment is Escherichia coli K-12 BW25113. Put plainly: relative growth (OD600 normalised to plate interquartile mean) (fraction); higher = less growth inhibition, active = 0.2 or less. The settings on record: 50 µM; LB; incubation time: overnight (16-24 h).
Regarding `CN[C@@H]1[C@H](O[C@H]2[C@H](O[C@@H]3[C@@H](O)[C@H](O)[C@@H](NC(=N)N)[C@H](O)[C@H]3NC(=N)N)O[C@@H](C)[C@]2(O)C=O)O[C@@H](CO)[C@H](O)[C@H]1O`, the relative growth was 0.972.

For `Cn1nnnc1SCC1=C(C(=O)[O-])N2C(=O)C(NC(=O)C(O)c3ccccc3)C2SC1.[Na+]` (stereo unspecified), the relative growth is 0.0463 (active).

As for `C[C@@H]1CN([C@@H](C)CO)C(=O)Cc2cc(NC(=O)Nc3ccccc3)ccc2O[C@@H]1CN(C)Cc1ccc(Oc2ccccc2)cc1`, the relative growth was 0.967.

In the case of `COc1cc2c(cc1OC)C(=O)C(CC1CCN(Cc3ccccc3)CC1)C2.Cl` (stereo unspecified), the relative growth was 0.0489 (active).

Consider `CCCC#Cc1ccc2c(c1)O[C@@H](CN(C)C(=O)c1cnccn1)[C@@H](C)CN([C@H](C)CO)S2(=O)=O`, for which the relative growth was 0.971.

In the case of `O=C(C[C@@H]1CC[C@@H]2[C@H](COC[C@H](O)CN2S(=O)(=O)c2ccccc2)O1)NCc1ccc2c(c1)OCO2`, the relative growth is 0.99.

In the case of `C[C@@H]1CN([C@H](C)CO)C(=O)c2cccc(NS(=O)(=O)c3cn(C)cn3)c2O[C@@H]1CN(C)CC1CCCCC1`, the relative growth is 0.98.

Consider `C[C@H]1CN([C@@H](C)CO)C(=O)c2c(c3ccccc3n2C)-c2ccccc2CO[C@@H]1CN(C)Cc1cccc(F)c1`, for which the relative growth is 0.962.

Turning to `CN(C)CCCNC(=O)C[C@H]1CC[C@H]2[C@@H](COC[C@@H](O)CN2C(=O)c2cc(Cl)cc(Cl)c2)O1`, the relative growth was 0.968.

As for `O=c1nc[nH]c2n[nH]cc12`, the relative growth was 1.03.

`Cc1ccc(S(=O)(=O)N2C[C@@H](O)COC[C@H]3O[C@H](CC(=O)N[C@H]4CCN(Cc5ccccc5)C4)CC[C@@H]32)cc1`: the relative growth was 1.01.

Consider `CC1(C)SC2C(NC(=O)C(C(=O)[O-])c3ccccc3)C(=O)N2C1C(=O)[O-].[Na+].[Na+]` (stereo unspecified), for which the relative growth is 1.1.

As for `CCN1CCN(c2cc3c(cc2F)c(=O)c(C(=O)O)cn3C2CC2)CC1`, the relative growth was 0.0449 (active).

On to `COc1ccc2c(c1OCc1ccccc1)C[C@@H](C(=O)O)N(C(=O)C(c1ccccc1)c1ccccc1)C2`, for which the relative growth was 1.02.

Consider `Cc1noc(C)c1NC(=O)Nc1ccc2c(c1)C(=O)N([C@@H](C)CO)C[C@@H](C)[C@H](CN(C)S(=O)(=O)c1ccc(F)cc1)OCCCC[C@H](C)O2`, for which the relative growth was 1.03.

For `Cc1noc(C)c1NC(=O)Nc1ccc2c(c1)C(=O)N([C@H](C)CO)C[C@@H](C)[C@H](CN(C)S(=O)(=O)c1cccs1)OCCCC[C@H](C)O2`, the relative growth was 0.988.

On to `Cc1noc(C)c1S(=O)(=O)N(C)C[C@H]1Oc2c(NC(=O)C3CCCCC3)cccc2C(=O)N([C@@H](C)CO)C[C@H]1C`, for which the relative growth is 1.01.

Turning to `C[C@H]1CN([C@@H](C)CO)C(=O)c2cc(-c3ccc(C(=O)N(C)C)cc3)cnc2O[C@H]1CN(C)C(=O)c1ccncc1`, the relative growth was 0.964.

Regarding `COc1nc(C)nc(Cl)c1NC1=NCCN1`, the relative growth was 1.03.

With `CS(=O)(=O)Nc1cccc(C2=NN(c3nc(-c4ccccc4)c4cc(Cl)ccc4n3)[C@H](c3ccco3)C2)c1`, the relative growth was 1.

Take `CNC(=O)NCc1ccc2c(c1)OCO2`: the relative growth was 1.

For the compound `Cc1ccc(-c2ccc3c(c2)O[C@@H](CN(C)Cc2cncnc2)[C@H](C)CN([C@H](C)CO)S3(=O)=O)cc1`, the relative growth is 1.01.

Regarding `NCCn1cccn1`, the relative growth was 1.01.

With `CC[C@H](C)[C@H](N)C1=N[C@H](C(=O)N[C@@H](CC(C)C)C(=O)N[C@@H]2CCC(=O)[O][Zn][O]C(=O)C[C@H]3NC(=O)[C@H](Cc4c[nH]cn4)NC(=O)[C@@H](Cc4ccccc4)NC(=O)[C@H]([C@@H](C)CC)NC(=O)[C@@H](CCCN)NC(=O)[C@H](CCCCNC(=O)[C@H](CC(N)=O)NC3=O)NC(=O)[C@H]([C@@H](C)CC)NC2=O)CS1`, the relative growth was 0.696.

With `Cl.O=C1CC2(CCCC2)CC(=O)N1CCCCN1CCN(c2ncccn2)CC1`, the relative growth was 0.0493 (active).

Take `Nc1nnc(C(=O)c2ccccc2N)s1`: the relative growth is 0.951.

For the compound `C[C@@H]1CN([C@@H](C)CO)C(=O)CCCn2nncc2CO[C@@H]1CN(C)C(=O)c1ccc(N2CCN(C)CC2)cc1`, the relative growth was 0.987.

Consider `CCN1CCN(C(=O)NC(C(=O)NC2C(=O)N3C(C(=O)O)=C(CSc4nnnn4C)CSC23)c2ccc(O)cc2)C(=O)C1=O` (stereo unspecified), for which the relative growth is 0.046 (active).

As for `COc1ccc(CN(C)C[C@@H]2OCCCC[C@H](C)Oc3ccc(NS(=O)(=O)c4ccc(OC)cc4)cc3C(=O)N([C@H](C)CO)C[C@H]2C)cc1`, the relative growth is 0.994.

Consider `C[C@H]1CCCCO[C@H](CN(C)C(=O)Cc2ccccc2)[C@@H](C)CN([C@@H](C)CO)C(=O)c2cc(NC(=O)c3ccccc3)ccc2O1`, for which the relative growth was 1.03.

As for `COc1ccc2c3c(n(c2c1)C)[C@@H](CO)N(C[C@]13CN(C1)C(=O)CN1CCOCC1)C(=O)Nc1ccc(cc1)F`, the relative growth is 0.977.

Take `CC(=O)N(C)C[C@@H]1Oc2ncc(C#C[C@@H](C)O)cc2C(=O)N([C@@H](C)CO)C[C@H]1C`: the relative growth was 1.01.

As for `C[C@H](CO)N1C[C@H](C)[C@H](CN(C)C(=O)Nc2ccc3c(c2)OCO3)OCCCC[C@H](C)Oc2ccc(NC(=O)Cc3ccccc3)cc2C1=O`, the relative growth is 0.991.

Take `CN(C)c1ccc(O)c2c1C[C@@H]1C[C@@H]3[C@@H](N(C)C)C(=O)C(C(N)=O)=C(O)[C@]3(O)C(=O)[C@H]1C2=O`: the relative growth was 0.0589 (active).

In the case of `C[C@H](CO)N1C[C@H](C)[C@H](CN(C)C(=O)Nc2ccc(F)cc2)Oc2ncc(Br)cc2C1=O`, the relative growth is 0.974.

Regarding `C[C@@H]1CN([C@@H](C)CO)C(=O)c2cc(-c3ccc(C(=O)N(C)C)cc3)cnc2O[C@H]1CN(C)C(=O)c1cccnc1`, the relative growth was 1.03.

For `CN(C)c1ccc(O)c2c1C[C@H]1C[C@H]3[C@H](N(C)C)C(=O)[C@@H](C(N)=O)C(=O)[C@@]3(O)C(=O)[C@H]1C2=O`, the relative growth was 0.0587 (active).

For the compound `CCC(NC(C)C)C(O)c1ccc(O)c(O)c1.CS(=O)(=O)O` (stereo unspecified), the relative growth was 1.04.

In the case of `C[C@@H]1CCCCO[C@H](CN(C)S(=O)(=O)c2cn(C)cn2)[C@H](C)CN([C@H](C)CO)C(=O)c2cc(NS(C)(=O)=O)ccc2O1`, the relative growth is 1.02.

As to `CCNC(=O)C[C@@H]1CC[C@H]2[C@H](COc3ccc(NS(=O)(=O)c4ccccc4C)cc3C(=O)N2C)O1`, the relative growth was 0.981.

On to `NC[C@H]1O[C@H](O[C@H]2[C@H](O)[C@@H](O[C@H]3O[C@H](CO)[C@@H](O)[C@H](N)[C@H]3O)[C@H](N)C[C@@H]2N)[C@H](N)[C@@H](O)[C@@H]1O`, for which the relative growth was 0.0328 (active).

As to `C[N+](C)(CCOc1ccccc1)Cc1ccccc1.O=C([O-])c1cc2ccccc2cc1O`, the relative growth is 0.93.

For the compound `CO/N=C(\C(=O)N[C@@H]1C(=O)N2C(C(=O)O)=C(CSC(=O)c3ccco3)CS[C@H]12)c1csc(N)n1`, the relative growth was 0.0342 (active).

For `C[C@@H]1CN([C@H](C)CO)C(=O)c2cc(NC(=O)C3CC3)ccc2O[C@@H]1CN(C)S(=O)(=O)c1ccccc1`, the relative growth was 0.987.

Regarding `C[C@@H]1CN([C@H](C)CO)S(=O)(=O)c2ccc(C#CC3(O)CCCC3)cc2O[C@H]1CN(C)C(=O)Nc1cccc(F)c1`, the relative growth is 1.

With `CC1=C(C(=O)O)N2C(=O)C(NC(=O)C(N)C3=CCC=CC3)C2SC1` (stereo unspecified), the relative growth is 1.07.

On to `CNC[C@@H]1Oc2cc(C#CCN(C)C)ccc2S(=O)(=O)N([C@@H](C)CO)C[C@H]1C`, for which the relative growth is 0.981.

Regarding `OC[C@@H]1CN(CCN2CCOCC2)C[C@H](n2cnc3c(NC4CCC4)ncnc32)O1`, the relative growth was 0.936.

Turning to `C[C@@H]1CCCCO[C@@H](CN(C)CC2CCCCC2)[C@@H](C)CN([C@H](C)CO)C(=O)c2cc(NS(=O)(=O)c3ccccc3)ccc2O1`, the relative growth is 0.975.

As for `C[C@H](CO)N1C[C@H](C)[C@H](CN(C)Cc2ccccc2)OCCCC[C@H](C)Oc2ccc(NC(=O)C3CCCCC3)cc2C1=O`, the relative growth was 1.01.

With `Cn1cc(CN2CCC(C(=O)N[C@@H](c3ccc(F)cc3)c3ccc4ccccc4n3)CC2)c2ccccc21`, the relative growth is 0.963.

`C[C@H](CO)N1C[C@H](C)[C@H](CN(C)Cc2ccc(C(=O)O)cc2)Oc2ccc(NC(=O)CCCN(C)C)cc2C1=O`: the relative growth is 1.01.

For `C[C@@H]1CN([C@H](C)CO)C(=O)c2cc(-c3cccc(C(=O)N(C)C)c3)cnc2O[C@@H]1CN(C)S(=O)(=O)c1ccccc1`, the relative growth was 0.987.

As for `C[N+]1(C)C2CCC1CC(OC(=O)C(O)c1ccccc1)C2.[Br-]` (stereo unspecified), the relative growth is 0.924.

With `CN1CCC[C@H]1CO`, the relative growth is 0.919.

As for `O=C(NN=Cc1ccc([N+](=O)[O-])o1)c1ccc(O)cc1`, the relative growth was 0.973.
